In this experiment the target is Pantothenate synthetase (Mycobacterium tuberculosis (strain ATCC 25618 / H37Rv)) (UniProt P9WIL5). The experiment is described as follows: Coupled enzyme confirmation of inhibitors against recombinant Mtb PanC (AID 375).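 Also: 0% = full reaction with vehicle and 100% = no enzyme background.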 As to conditions: coupled enzyme assay; at 10 µM, active compounds read high.

Unmarked numbers belong to inactive results. No rule for the calls is given here.

Pantothenate synthetase (Mycobacterium tuberculosis (strain ATCC 25618 / H37Rv)), sequence (P9WIL5 whole entry, looked up): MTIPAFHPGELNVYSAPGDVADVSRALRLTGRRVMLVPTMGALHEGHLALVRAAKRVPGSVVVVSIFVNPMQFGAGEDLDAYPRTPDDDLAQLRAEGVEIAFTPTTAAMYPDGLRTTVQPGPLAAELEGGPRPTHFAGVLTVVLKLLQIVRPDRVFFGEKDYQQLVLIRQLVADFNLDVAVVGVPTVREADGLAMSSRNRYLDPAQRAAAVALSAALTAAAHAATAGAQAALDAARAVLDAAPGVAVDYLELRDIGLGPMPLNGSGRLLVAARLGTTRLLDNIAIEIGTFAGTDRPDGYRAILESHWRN

One may read the inhibition as the change of the read-out against control, counted positive when it falls. In the case of `O=C(Nc1ccncc1)C1c2ccccc2Oc2ccccc21`, the inhibition is 0%.

Take `O=C(CN1C(=O)C2C3C=CC(C3)C2C1=O)NCc1ccc2c(c1)OCO2` (stereo unspecified): the inhibition is 0%.

In the case of `CC(=O)Nc1ccc(OCC(O)CN2CCN(c3cccc(Cl)c3)CC2)cc1` (stereo unspecified), the inhibition is 3%.

`N#CC(C(=O)NCCc1ccccc1)c1nc2ccccc2nc1N1CCOCC1` (stereo unspecified): the inhibition was 0%.

Turning to `O=C(Nc1ccc2c(c1)OCO2)C(c1ccccc1)N1CCC2(CC1)OCCO2` (stereo unspecified), the inhibition was 0%.

In the case of `CCn1c(SCC(=O)Nc2ccc(C(=O)OC)cc2)nnc1-c1cccs1`, the inhibition is 3%.

Turning to `O=C(CSc1nc2ccccc2nc1SCC(=O)N1CCOCC1)N1CCOCC1`, the inhibition is 0%.

In the case of `N#Cc1c(SCC(=O)N2CCOCC2)nsc1SCC(=O)N1CCOCC1`, the inhibition was 0%.

Regarding `Cc1ccc(N2CCN(C(=O)c3ccccc3Br)CC2)c(C)c1`, the inhibition is 6%.

In the case of `CCCc1cc(C(=O)Nc2ccccc2SC)no1`, the inhibition is 0%.

On to `Cc1occc1C(=O)Nc1nnc(C2CCCCC2)s1`, for which the inhibition is 0%.

Turning to `CC1(C)Cc2noc(N)c2C(C)(C)N1OC(=O)c1ccco1`, the inhibition was 0%.

On to `OC(CCN1CCCCC1)(c1ccccc1)c1ccccc1`, for which the inhibition was 3%.

For `CCOC(=O)c1[nH]c(CSc2nnc(-c3ccc(OC)cc3)o2)c(C(=O)OCC)c1C`, the inhibition was 0%.

`O=C(CCCCCn1c(=S)[nH]c2cc3c(cc2c1=O)OCO3)N1CCN(Cc2ccccc2)CC1`: the inhibition is 1%.

`COC(=O)c1ccc(COc2ncnc3c(Cl)cc(Cl)cc23)o1`: the inhibition is 0%.

As for `COc1cc2c(cc1OC)C(C)N(C(=O)c1cc3n(n1)C(C(F)(F)F)CC(c1ccco1)N3)CC2` (stereo unspecified), the inhibition is 6%.

As to `CNCCC=C1c2ccccc2CCc2ccccc21`, the inhibition is 0%.

As for `COc1ccc(C2(CN(C(C)=O)C(C)=O)CCCC2)cc1OC`, the inhibition is 2%.

Take `CCN(CC)C(=O)c1ccc(CS(=O)(=O)c2ccc(OC)cc2)o1`: the inhibition was 1%.

Regarding `CCCC(=O)N(Cc1cc2ccccc2[nH]c1=O)c1ccccc1OC`, the inhibition is 2%.

With `CCOC(=O)CC(NS(=O)(=O)c1ccc(NC(C)=O)cc1)c1ccc(OCC)cc1` (stereo unspecified), the inhibition is 5%.

Take `CCOC(=O)c1cnc(C(C)(C)C)[nH]c1=O`: the inhibition is 10%.

`CCOc1cc(C2NC(=O)N(C)C(C)=C2C(=O)OC)cc(Br)c1O` (stereo unspecified): the inhibition is 0%.

Take `CCOC(=O)Nc1ccc2c(CN3C(=O)NC4(CCCC4)C3=O)cc(=O)oc2c1`: the inhibition is 2%.

Turning to `Cc1onc(-c2ccccc2Cl)c1C(=O)Nc1cccc(-c2cn3cccnc3n2)c1`, the inhibition was 7%.

Take `Nc1sccc1C(=O)c1ccc(Cl)cc1`: the inhibition was 0%.

Turning to `Cc1cc(C(=O)N2CCN(C(c3ccccc3)c3ccccc3)CC2)no1`, the inhibition is 3%.

On to `Cn1c(Cc2ccccc2)nnc1SCC(=O)N1CCOCC1`, for which the inhibition was 0%.

With `O=C(/C=C1\NC2(CCCC2)Cc2ccccc21)N1CCOCC1`, the inhibition was 0%.

For the compound `CCOC(=O)c1cccc(NC(=O)CSc2nnc(-c3cccnc3)n2CC)c1`, the inhibition was 0%.

Turning to `CC1=C(C(=O)N2CCCCC2)C(c2cccs2)C2=C(CCCC2=O)N1` (stereo unspecified), the inhibition was 0%.

Regarding `Cc1cc(C)cc(N2C(=O)C3C4C=CC(C4)C3C2=O)c1` (stereo unspecified), the inhibition was 0%.

On to `Cc1nnc(SCCn2c(N3CC(C)CC(C)C3)nc3c2c(=O)n(C)c(=O)n3C)s1` (stereo unspecified), for which the inhibition is 0%.

On to `C/C(N)=C(/C#N)C(=O)CSc1nnc(Nc2cccc(C)c2)s1`, for which the inhibition was 0%.

Regarding `CSc1ccc2c(c1)N(CCC1CCCCN1C)c1ccccc1S2` (stereo unspecified), the inhibition was 11%.

In the case of `Cc1nc(NCc2ccccn2)c2ccccc2n1`, the inhibition is 7%.

On to `CSc1nc(C)c(C(=O)Nc2ccccc2)c(C)c1C#N`, for which the inhibition is 0%.

Consider `Cc1nn(-c2ccc(F)cc2)c2c1cc(C#N)c1nc3ccccc3n12`, for which the inhibition was 6%.

Take `COCCOC(=O)C1=C(C)NC(=O)CC1c1cc2c(cc1Br)OCO2` (stereo unspecified): the inhibition is 1%.

Consider `O=C(Nc1ccc(-c2nc3ncccc3o2)cc1)c1ccc(Br)o1`, for which the inhibition is 15%.

Regarding `O=C(NC1CCCC1)C1CCCN(S(=O)(=O)c2cccc3cccnc23)C1` (stereo unspecified), the inhibition is 2%.

On to `C(=C\c1ccccc1)/CN1CCN(C(c2ccccc2)c2ccccc2)CC1`, for which the inhibition was 0%.

As to `O=C1C2CC=CCC2C(=O)N1c1ccc(Cc2ccncc2)cc1` (stereo unspecified), the inhibition was 0%.

Turning to `CN(C)CCSc1nnc2sc3ccccc3n12`, the inhibition was 8%.

With `CCN(CC)S(=O)(=O)c1cccc2c(N(C)C)cccc12`, the inhibition is 0%.

As to `Cc1cc(Cn2ccnc2)c(C)cc1Cn1ccnc1`, the inhibition was 1%.

Take `COc1ccc(N2CCN(C(=O)c3c(-c4ccccc4)noc3C)CC2)cc1`: the inhibition is 0%.

`COc1cc(C(N)=O)ccc1OCc1ccccc1`: the inhibition is 3%.

With `Cc1cccc2cc(C#N)c(NCCNC(=O)NC3CCCCC3)nc12`, the inhibition was 1%.

Take `O=C(OCN1C(=O)c2ccccc2C1=O)C1CCCCC1`: the inhibition is 1%.

For the compound `CN(CC(=O)Nc1ccc2c(c1)OCCO2)S(=O)(=O)c1ccc(Br)s1`, the inhibition is 6%.

Consider `COc1ccccc1NC(=O)CSc1nnnn1-c1ccc2c(c1)OCO2`, for which the inhibition was 0%.

Turning to `Cc1cnc(C(=O)Nc2ccc(-n3cnnn3)cc2)cn1`, the inhibition is 14%.

Turning to `CCN(CC)CCn1c(OC)cc(=O)[nH]c1=O`, the inhibition was 0%.

Turning to `CCOC(=O)N1CCN(C(=O)c2ccc3nc4cc(Cl)ccc4c(=O)n3c2)CC1`, the inhibition is 8%.

For `COCCNC(=O)c1ccc2c(c1)nc(C)n2-c1cccc(F)c1`, the inhibition is 9%.

For `Cc1cc(C(=O)CSCCCn2c(=O)[nH]c3ccccc32)c(C)n1C`, the inhibition is 2%.

Regarding `CCCCCc1c(C)nc(SCC(=O)O)[nH]c1=O`, the inhibition is 0%.

Take `O=C(CCNNC(=O)c1ccncc1)NCc1ccccc1`: the inhibition is 0%.

For the compound `COC(=O)CN(c1ccc(F)cc1)S(=O)(=O)c1ccccc1`, the inhibition is 0%.

In the case of `CCC(C)OC(=O)c1[nH]c2c(c1C)C(=O)CC(c1ccc(N(C)C)cc1)C2` (stereo unspecified), the inhibition was 0%.

With `COc1ccc(NC(=O)NCCN2C(=O)C3C4C=CC(C4)C3C2=O)cc1` (stereo unspecified), the inhibition is 1%.

With `CCCCC(CC)C(=O)Nc1ccc(Cl)cn1` (stereo unspecified), the inhibition was 8%.

For the compound `Cc1ccc2nc(CSc3nnc(-c4ccco4)n3-c3ccccc3)cc(=O)n2c1`, the inhibition was 4%.

In the case of `CCOc1ccccc1N(CC(=O)N1CCCCCC1)S(C)(=O)=O`, the inhibition was 0%.

As to `Cc1onc(-c2ccccc2)c1C(=O)Nc1ccc(S(=O)(=O)N2CCCCC2)cc1`, the inhibition was 0%.

Take `COc1ccccc1N1CCN(C(=O)c2ccc(S(=O)(=O)N3CCCCCC3)cc2)CC1`: the inhibition was 2%.

In the case of `CN(C)S(=O)(=O)NC(c1ccccc1)c1ccccc1`, the inhibition is 4%.

Turning to `CCCCn1cnc2c(cnn2-c2ccc(Cl)cc2)c1=O`, the inhibition is 6%.

With `Cc1ccc(-n2c(=O)[nH]c3c(C(N)=O)nc(CC(C)C)nc32)cc1`, the inhibition is 0%.

For `c1ccc2c(Cn3ccnc3)c[nH]c2c1`, the inhibition is 0%.

Take `c1coc(Cn2nnnc2CN2CCN(C3CCCC3)CC2)c1`: the inhibition is 0%.

`COc1ccc(NC(=O)CSc2nnc(Cc3cccn3C)n2-c2ccc(F)cc2)cc1OC`: the inhibition was 0%.

For the compound `Cc1nc(Nc2nc(=O)c3ccccc3n2C)nc2c(C)cccc12`, the inhibition was 0%.

As to `O=C(Nc1sccc1C(=O)NCc1ccco1)c1cccnc1`, the inhibition was 5%.

On to `COc1ccccc1-c1noc(-c2ccco2)n1`, for which the inhibition was 6%.

As to `COc1cc(C)c(N)cc1C(C)C`, the inhibition was 2%.

Consider `COc1ccccc1NC(=O)CSc1nnc(Cn2nnc(-c3ccccc3)n2)n1-c1ccccc1`, for which the inhibition is 0%.

In the case of `CN/C(=C/[N+](=O)[O-])NCCSCc1ccc(CN(C)C)o1`, the inhibition is 4%.

For the compound `CCn1cc(C2=NOC(C(=O)Nc3cc(C)nn3-c3ccccc3)C2)c(C)n1` (stereo unspecified), the inhibition was 0%.

As to `COc1ccc(-n2c(SCC(N)=O)nc3sc4c(c3c2=O)CCN(C)C4)cc1`, the inhibition was 0%.

Regarding `COc1ccc(-c2nc(C(N)=O)c3[nH]c(=O)n(-c4cccc(Cl)c4)c3n2)cc1OC`, the inhibition is 1%.

With `CCOc1ccc(-c2nnc3sc(-c4c(OC)cccc4OC)nn23)cc1`, the inhibition is 0%.

As to `O=C(Nc1cc(C(=O)N2CCCC2)ccc1N1CCCC1)c1ccccc1F`, the inhibition is 2%.

On to `COc1cc2[nH]c(=O)n(CCCCCC(=O)N3CCN(c4ccccn4)CC3)c(=O)c2cc1OC`, for which the inhibition was 2%.

As to `Cc1nc2sc(C(c3cccc(F)c3)N3CCC(C)CC3)c(O)n2n1` (stereo unspecified), the inhibition was 0%.

For the compound `CC(Cc1ccc(O)c(O)c1)C(C)Cc1ccc(O)c(O)c1` (stereo unspecified), the inhibition was 0%.

On to `CC1(C)S[C@@H]2[C@H](NC(=O)[C@H](C(=O)O)c3ccsc3)C(=O)N2[C@H]1C(=O)O`, for which the inhibition is 5%.

Take `CC1CCN(C(=O)CSc2nnc(-c3ccc(S(=O)(=O)N4CCOCC4)cc3)n2C)CC1`: the inhibition is 4%.

`O=C(OCc1nnc(-c2ccc(Cl)cc2)o1)c1ccc(=O)n(Cc2ccccc2)n1`: the inhibition is 0%.

Turning to `CCN(Cc1ccccc1)C(c1ccncc1)c1nnnn1C(C)(C)C` (stereo unspecified), the inhibition was 0%.

Regarding `CC(=O)C1=C(N2CCCCC2)CCC1=O`, the inhibition is 0%.

With `O=C(Nc1cc(C(F)(F)F)ccc1N1CCCC1)c1ccc2c(c1)OCO2`, the inhibition is 2%.

Consider `CCCCSc1nc2c(cnn2-c2ccc(Cl)cc2)c(=O)[nH]1`, for which the inhibition was 0%.

For the compound `Cc1ccc(-n2ncc3c(N4CCN(c5ccc(F)cc5)CC4)ncnc32)c(C)c1`, the inhibition was 6%.

Take `O=S(=O)(NC1=NCCC1)c1cccs1`: the inhibition is 0%.

In the case of `COCc1nnc(SCC(=O)NC(C)c2ccccc2)n1-c1ccccc1` (stereo unspecified), the inhibition was 4%.

In the case of `Cc1nc2ccccc2c(=O)n1NC(=O)Nc1ccccc1`, the inhibition was 0%.

Regarding `CC1CCN(C(=O)CSCC(=O)Nc2nc(-c3cccs3)cs2)CC1`, the inhibition was 0%.

As to `Cc1noc(/C=C/N(C)C)c1S(=O)(=O)N1CCCC(C(=O)N2CCCCC2)C1` (stereo unspecified), the inhibition was 7%.

(Values after PubChem BioAssay.)
